Anthrax LF inh2: Bacillus anthracis LF protease inhibitors, primary screen, biochemical, multiplex microsphere, MLPCN library; inhibition, % at 10 µM; AID 588501, 2011; 360,000 tested, 0.12% active; multiplex microsphere protease cleavage assay
BoNT A protease: BoNT/A light chain protease inhibitors, primary screen, biochemical, flow cytometry, MLPCN library; Botulinum neurotoxin type A light chain protease (Clostridium botulinum A str. ATCC 3502); multiplex microsphere protease substrate cleavage; inhibition, % at 10 µM; 360,000 tested, 0.17% active
Autofluor counter: flagged as autofluorescent in microsphere protease counterscreen; compound autofluorescence counterscreen, microsphere flow cytometry; hits give high values; fluorescence intensity (no concentration beside the values); 360,000 tested, 3.1% active; in the data active means fluorescence intensity above about 16000; inconclusive means no clear call, values can overlap the other calls
BoNT F protease: BoNT/F light chain protease inhibitors, primary screen, biochemical, flow cytometry, MLPCN library | Botulinum neurotoxin type F light chain protease (Clostridium botulinum) | Multiplex microsphere protease cleavage assay | inhibition, % at 10 µM | 360,000 tested, 0.22% active | AID 588497, 2011; in the data active means inhibition above about 35%, passing the limit was not always enough; inconclusive means no clear call, values can overlap the other calls
Large screens that a line does not name were inactive. Hits are enriched below; roughly 3.5% of the tested compounds scored in any of these assays. Unless noted, no stated cut-off is given here; in the data, active means inhibition above about 30%; inconclusive means no clear call, values can overlap the other calls; inactive means below that.

O=C(c1ccc([N+](=O)[O-])c(CS(=O)(=O)c2ccc(Cl)cc2)c1)N1CCCC1	none
Cc1ccc(S(=O)(=O)NCCC(=O)NC2CCCC2)cc1	BoNT A protease inconclusive, Autofluor counter 20213
Cc1cc(C)cc(C(=O)Oc2coc(CSc3nnc(NC(=O)C4CC4)s3)cc2=O)c1	BoNT A protease 38
COC(=O)/C=C(\C)NC(=O)c1ccc(F)cc1	none
CC(=O)C1=C(O)C(=O)N(CCN(C)C)C1c1ccc(Cl)cc1 (stereo not given)	Autofluor counter 20540
O=C(COC(=O)CCC(=O)c1ccc(F)cc1)NCc1ccco1	none
O=C(NCC1CCCC(CNC(=O)N2CCc3ccccc32)C1)N1CCc2ccccc21 (stereo not given)	Autofluor counter 21215
CCC1CCCCN1C(=O)C1CC(c2cc(Cl)c(OC)cc2OC)=NO1 (stereo not given)	none
N#Cc1ccsc1NC(=O)C1CCCN1S(=O)(=O)c1cccs1 (stereo not given)	Autofluor counter inconclusive
CCOC(=O)c1oc2nc(CC(C)C)c3c(c2c1N)CCC3	Autofluor counter 20183
CC(=O)Oc1ccc(C(=O)Nc2ccccc2C(=O)Nc2ccc(C(=O)O)cc2)cc1	BoNT F protease inconclusive
COc1cccc(N2C(=O)CC(=O)NC2=O)c1	Autofluor counter 23335
CCN(CCCNC(=O)CC(C(=O)N1CCc2ccccc21)n1ccnc1)c1ccccc1 (stereo not given)	Autofluor counter 18267
CCNS(=O)(=O)c1ccc2c(c1)n(C)c(=O)n2C	Autofluor counter 22262
CCCCC(=O)NC(c1ccc([N+](=O)[O-])cc1)c1c(O)ccc2ccccc12 (stereo not given)	none
Cc1cccc(C(=O)NNC2=CC(=O)CC(C)(C)C2)c1O	none
C=CCNC(=S)N/N=C1\CCS(=O)(=O)c2ccccc21	none
COc1ccc(-n2cnnc2SCc2csc(-c3ccccc3)n2)cc1	BoNT A protease inconclusive, Autofluor counter 22341
O=C(Nc1ncc2c(n1)-c1ccccc1CC2)c1ccc(Cl)cc1	Autofluor counter 22185
COc1cccc(C(=O)N2CCCc3ccccc32)c1	Autofluor counter 17528
CC(=O)Oc1ccc(N2C(=O)C3C4C=CC(CO)(O4)C3C2=O)cc1 (stereo not given)	none
Cc1ccc(Nc2nc(N)[nH]c(=O)c2N=O)cc1	BoNT F protease inconclusive
CSc1ccccc1C(=O)OCC(=O)NC1CC1	none
COc1cc(OC)cc(-c2nc3ccccc3s2)c1	Autofluor counter 23472
COC(=O)C1C(=O)C2=C(CC1C)NC(C)=C(C(=O)OCc1ccc(OC)cc1)C2c1ccc(C)o1 (stereo not given)	none
Cc1ccc(=O)n(C(C(=O)NCc2ccco2)C(=O)c2ccc(F)cc2)c1 (stereo not given)	Autofluor counter 22339
CC1CCN(c2ccc(NC(=O)c3ccc(Br)o3)cc2)CC1	none
CCNC(=O)c1cc(Br)ccc1Cl	Autofluor counter 16959
O=C(NCc1ccco1)C1CN(S(=O)(=O)c2ccccc2)CCN1S(=O)(=O)c1ccccc1 (stereo not given)	Autofluor counter 20955
COc1ccc(NC(=O)c2cccnc2Cl)c(S(=O)(=O)N2CCOCC2)c1	Autofluor counter 22564
CCOc1ccc(C(CCc2ccccc2)NC(=O)c2ccccc2)cc1OCC (stereo not given)	BoNT A protease inconclusive, Autofluor counter 21649
COC(=O)c1cccc(NC(=O)CSc2nc(=O)cc(N)n2-c2ccccc2)c1	Autofluor counter 16937
CC(C)NC(=O)c1ccc2c(=O)n(CC3CCCO3)c(=S)[nH]c2c1 (stereo not given)	none
O=C(c1cccnc1)N1CCc2ccccc21	Autofluor counter 20167
CCn1c(C)cc2c(c1=O)C(c1ccccc1)C(C(=O)OC)=C(N)O2 (stereo not given)	Autofluor counter 23918
CS(=O)(=O)N(CC(=O)N1CCCCCC1)Cc1ccc(Cl)cc1	BoNT A protease inconclusive, Autofluor counter 22456
Cc1noc(C)c1CSc1nc2ccccc2c(=O)n1-c1ccc(Cl)cc1	BoNT A protease inconclusive, Autofluor counter 22121
COCCn1c(SCC(=O)NCC2CCCO2)nc2c([nH]c3ccccc32)c1=O (stereo not given)	Autofluor counter inconclusive
Cc1noc(C)c1C(=O)Nc1ccc(F)cc1	none
Cc1cccc(-c2nnc(NC(=O)c3ccc(Cl)cc3)o2)c1	Autofluor counter 16877
Cc1ccc(CSc2nc3sc(C)c(C)c3c(=O)n2Cc2ccco2)cc1	none
CN1CCN(S(=O)(=O)c2ccc(NC(=O)c3csc4ccccc34)cc2)CC1	BoNT A protease inconclusive, Autofluor counter 16528
COc1cccc(OC)c1C(=O)N1CCN(c2c(Cc3ccccc3)c(C)nc3ncnn23)CC1	Autofluor counter 26771
COc1ccc2c(C)cc(N3CCCCCC3)nc2c1	none
COc1ccc(C(=O)N2CCN(Cc3cc(OC)c(O)c(OC)c3)CC2)cc1OC	none
Cc1cc(C)n(CC(C)NCc2cn[nH]c2-c2ccc(C)c(C)c2)n1 (stereo not given)	Autofluor counter 28071
COC(=O)CCCCCN1C(=O)/C(=C\c2ccncc2)SC1=S	none
COc1ccc(NC(=O)CSc2nc3sc(C)c(C)c3c(=O)n2Cc2ccco2)cc1	BoNT A protease inconclusive, Autofluor counter 21853
COC(=O)c1scc(C)c1N/N=C(\C)c1ccc(F)cc1	BoNT A protease inconclusive, Autofluor counter 23635
CN(C)c1ccc(/C=N/Nc2nncc3ccccc23)cc1	none
Cc1cccc(NS(=O)(=O)c2cc3c(cc2C)n(C)c(=O)c(=O)n3C)c1	none
COC(=O)c1ccc(NC(=O)CCN2C(=O)C3C4CCC(C4)C3C2=O)cc1 (stereo not given)	none
Cc1csc(C(=O)O)c1NC(=O)c1ccc(F)cc1	none
O=C(c1ccc(CSc2ccc(Cl)cc2)o1)N1CCOCC1	none
CCCCn1c(O)c2n(c1=O)Cc1ccccc1N=C2c1ccc(C)cc1	none
COCCNCc1ccccc1	Autofluor counter 24425
Cc1ccc(O)c(C(=O)c2cnc3c(c2)CN(C)C(=O)N3)c1	Autofluor counter 21945
CCCn1c(-c2ccc(OC)cc2)nc2nc3ccccc3nc21	Autofluor counter 22319
CCCC(=O)c1c(O)[nH]c(=O)[nH]c1=O	Autofluor counter 22341
O=C(Nc1cccc(C(F)(F)F)c1)C1CCCN(S(=O)(=O)c2cnc[nH]2)C1 (stereo not given)	Autofluor counter 22065
CC1(C)CC(=O)C2=C(C1)NC(=O)C21C(C(=O)OC(C)(C)C)=C(N)Oc2ccc(Br)cc21 (stereo not given)	Autofluor counter 22960
Cc1cccc(C)c1NC(=O)CN(C)C(=O)C1=COCCO1	none
O=C(Nc1nc(COc2ccccc2)cs1)C12CC3CC(CC(C3)C1)C2	Autofluor counter 24492

Compound activity deposited in PubChem BioAssay by NMMLSC.
